Where “and” joins values, the source holds several entries; their conditions need not be identical. Equal entries are not always repeated. Results filed as inconclusive are left out. Calls of active or inactive are those of the source. The call rests on the fitted dose curve; in most records, active means well fitted curve in either direction with a large enough effect (not every such curve was filed as active); inconclusive means small, poorly fitted or top-dose-only effect, or another doubt; inactive means flat fitted curve, though single readings scatter.
On the % scale 0 is the no-effect control and ±100 the full control effect.

The assay in a line: NFAT Signaling Pathway (AID 444).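 Further: carbachol stimulus at about its EC50 of 1 µM final.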 As to conditions: Jurkat NFAT-bla M1, carbachol, beta-lactamase ratio, 5 h; at 17.2 µM (top of the series) unless noted. The procedure, abridged: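 Jurkat cells carrying an NFAT-driven β-lactamase reporter and co-transfected muscarinic M1 receptor were treated with compound plus carbachol (1 uM final, an EC50 level) for 5 h at 37 °C. CCF4 loading followed for 1 h at RT; 460/530 nm ratio gave %activity.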
As for `CC(=O)[C@@]1(O)CC[C@H]2[C@@H]3C[C@H](C)C4=CC(=O)C=C[C@]4(C)[C@@]3(F)[C@@H](O)C[C@@]21C`, the activity change, negative = inhibition is 9.08% (inactive).

On to `Cc1c(N(C)C)c(=O)n(-c2ccccc2)n1C`, for which the activity change, negative = inhibition was -3.81% (inactive).

In the case of `CCCCC1(COC(=O)CCC(=O)O)C(=O)N(c2ccccc2)N(c2ccccc2)C1=O`, the activity change, negative = inhibition is 11.7% (inactive).

For the compound `NC(=O)CC[C@@H](N)C(=O)O`, the activity change, negative = inhibition is 0.712% [at 38 µM] (inactive).

As to `OC(CCN1CCCC1)(c1ccccc1)C1CCCCC1` (stereo not given), the activity change, negative = inhibition was -89.4% (active).

As to `CN1CCCN=C1COC(=O)C(O)(c1ccccc1)C1CCCCC1` (stereo not given), the activity change, negative = inhibition was -84.1% (active).

Regarding `CC(=O)N[C@@H](CC(C)C)C(=O)O`, the activity change, negative = inhibition is 1.74% (inactive).

As for `NS(=O)(=O)c1cc2c(cc1C(F)(F)F)NCNS2(=O)=O`, the activity change, negative = inhibition was -1.33% (inactive) and 8.85% (inactive).

As to `NC(N)=NCCN1CCCCCCC1`, the activity change, negative = inhibition is -13.3% (inactive).

On to `CCCCOC(=O)c1ccc(N)cc1`, for which the activity change, negative = inhibition is -8.04% (inactive).

Regarding `CC1CCc2cc(F)cc3c(=O)c(C(=O)O)cn1c23` (stereo not given), the activity change, negative = inhibition is 13.1% (inactive).

For `CCS(=O)(=O)CCn1c([N+](=O)[O-])cnc1C`, the activity change, negative = inhibition was -9.1% (inactive) and -28.6% (inactive).

As for `O=C(O)CCCc1ccccc1`, the activity change, negative = inhibition is 20.3% (inactive).

As to `Cc1c(NC(=O)c2cccnc2)c(=O)n(-c2ccccc2)n1C`, the activity change, negative = inhibition is -13.6% (inactive).

As to `Nc1ccc(S(=O)(=O)c2ccc(N)cc2)cc1`, the activity change, negative = inhibition was -0.066% (inactive) and 13.8% (inactive).
